Screening data (PubChem BioAssay)
Sampled rows, rich in hits. Any-hit rate of the full collection: about 2.2%.
CHRM4 antagonist: CHRM4 antagonism in calcium assay. AID 624125. P08173. 360,000 tested, 0.73% active. CHO-hM4 cells, ACh EC80, Fluo-8 calcium fluorescence. inhibition, % at 3 µM;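 active = inhibition above its plate's cutoff, the mean inhibition of sample wells plus 3 SD, cut at about 27% in these data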;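 also: 0% = acetylcholine EC80 with DMSO and 100% = DMSO without agonist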
Target sequence (P08173 whole entry, looked up): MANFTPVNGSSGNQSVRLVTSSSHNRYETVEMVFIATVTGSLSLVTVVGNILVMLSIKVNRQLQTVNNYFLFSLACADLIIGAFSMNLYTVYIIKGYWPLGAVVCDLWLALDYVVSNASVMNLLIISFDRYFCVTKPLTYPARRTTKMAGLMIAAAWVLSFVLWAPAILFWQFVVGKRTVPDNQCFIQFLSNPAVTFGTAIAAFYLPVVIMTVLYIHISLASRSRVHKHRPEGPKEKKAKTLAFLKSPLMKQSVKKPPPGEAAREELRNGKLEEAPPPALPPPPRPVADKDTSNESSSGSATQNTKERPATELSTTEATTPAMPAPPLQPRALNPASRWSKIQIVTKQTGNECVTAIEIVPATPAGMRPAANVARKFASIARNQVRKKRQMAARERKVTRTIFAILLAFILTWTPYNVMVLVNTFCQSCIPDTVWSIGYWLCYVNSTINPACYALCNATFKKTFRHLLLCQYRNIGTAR
CHRM4 PAM: positive allosteric modulators of human muscarinic M4 receptor | CHO-K1 hM4/Gqi5, Fluo-8 calcium fluorescence, ACh EC20; 0% = ACh EC20, 100% = maximal ACh | activation, % at 3 µM | 360,000 tested, 0.4% active;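 active = activation above its plate's cutoff, the mean activation of sample wells plus 3 SD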
M1 antag: blocks human M1 muscarinic receptor. AID 588852. 360,000 tested, 1.3% active. inhibition, % at 3 µM. P11229. CHO-K1 hM1, Fluo-8 calcium fluorescence, ACh EC80 antagonist;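 active = percent inhibition above its own plate's cutoff, namely the mean of that plate's compound wells plus 3 SD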;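 also: peak over basal fluorescence ratio during 140 s after agonist addition; 0% = ACh EC80 plus DMSO and 100% = DMSO alone without agonist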
CHRM1 PAM: potentiates human M1 receptor response to acetylcholine; P11229; CHO-K1 hM1, Fluo-8 calcium fluorescence, ACh EC20; 0% = ACh EC20, 100% = maximal ACh; activation, % at 3 µM; 360,000 tested, 0.088% active; in the data active = activation above about 19%, passing the limit was not always enough
M4 ag: agonists of human muscarinic M4 receptor (CHRM4). 360,000 tested, 0.14% active. P08173. AID 624127. activation, % at 3 µM. CHO-K1 hM4/Gqi5, Fluo-8 calcium fluorescence; vehicle 0%, full acetylcholine response 100%;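 active = activation above the run mean over all test wells plus 3 SD, cut at about 32% in these data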;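 also: peak over basal fluorescence ratio per well then scaled between controls; 0% = DMSO wells and 100% = acetylcholine at EC100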
CHRM1 agonist: human M1 muscarinic receptor agonism; 360,000 tested, 0.33% active; activation, % at 3 µM; P11229; CHO-K1 hM1, Fluo-8 calcium fluorescence, agonist mode; 0% DMSO, 100% acetylcholine EC100; AID 588814;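 active = activation above the run's mean compound activation plus 3 SD, cut at about 16% in these data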;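 also: peak over basal fluorescence ratio within a 140 s kinetic read after compound addition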
Starred values were filed as active, the others as inactive.

SMILES | CHRM4 antagonist | CHRM4 PAM | M1 antag | CHRM1 PAM | M4 ag | CHRM1 agonist
Cc1nc2ncnn2c(N2CCN(C(c3ccccc3)c3ccccc3)CC2)c1C | 6 | -12 | -2 | -2 | 5 | -10
C[C@H](CO)N1C[C@H](C)[C@H](CN(C)C(=O)c2ccccc2F)Oc2ncc(Br)cc2C1=O | -13 | 10 | -17 | 6 | 0 | -2
CC(C)CNC(=O)C1CCCN1S(=O)(=O)c1ccc(Cl)cc1 (configuration not stated) | -5 | 17 | -24 | 24 | 2 | 3
S=c1[nH]nc(CN2CCCCC2)n1Cc1ccccc1 | 31* | -27 | 43* | -24 | 0 | -7
Cc1cccc(C)c1-n1nnnc1C(c1ccccc1)N1CCN(C/C=C/c2ccccc2)CC1 (configuration not stated) | 12 | -16 | 61* | -26 | 0 | -7
Fc1ccc(-c2cc3nc(-c4ccccc4)cc(N4CCN(CCN5CCOCC5)CC4)n3n2)cc1 | 11 | -11 | 12 | -9 | 33* | -3
CCN(c1ccccc1)S(=O)(=O)c1cccc(C(=O)NCC(c2cccs2)N(C)C)c1 (configuration not stated) | -3 | -4 | 52* | -24 | 3 | -5
CCC1CCCCN1CCCNC(=O)CSc1nc2nc(C)c(Cc3ccc(C)cc3)c(C)n2n1 (configuration not stated) | 26* | -14 | 69* | -36 | 1 | -13
COc1cc(/C=C/c2cccc[n+]2C)ccc1OCC(=O)Nc1ccccc1C | 17 | -13 | 12 | -8 | 0 | -13
Cc1cc(C(=O)Nc2sc3c(c2C#N)CCCC3)no1 | -5 | 5 | -6 | 3 | 2 | -3
c1ccc(Cc2noc(CN3CCCN(C4Cc5ccccc5C4)CC3)n2)cc1 | 51* | -28 | 100* | -24 | 15 | -6
CCOC(=O)Cc1nnc(NC(=O)CSc2ccc(C)cc2)s1 | 1 | 14 | -8 | 10 | 1 | 19*
COc1cc(CNCCc2c[nH]c3ccccc23)ccc1OCc1ccccc1F | 5 | 2 | 4 | -8 | 1 | -4
Cc1cc(C)nc(/N=C(\N)Nc2ccc(OCc3ccccc3)cc2)n1 | 98* | -28 | 89* | -41 | 111* | 70*
C#CCOCCOCCOCCNc1nc(N2CCN(C(=O)CCCCCCCCCCNC(=O)[C@H]([C@@H](C)CC)n3cc(CCCCCN)nn3)CC2)nc(N2CCN(C(=O)CCCCCCCCCCNC(=O)[C@H](CO)n3cc(CCCCCN)nn3)CC2)n1 | 9 | -9 | 12 | -21 | 6 | 19*
Oc1ccccc1C(=S)N1CCN(C(=S)c2ccccc2O)CC1 | -12 | 1 | 3 | -4 | 2 | -1
O=C(NCC1CCN(Cc2ccc(Cl)cc2)CC1)C1CCCN(c2ncnc3c2nc2n3CCCCC2)C1 (configuration not stated) | 84* | -23 | 103* | -41 | 10 | -14
Cc1nnc(NC(=O)CSc2nnc(CNC(=O)c3ccccc3)o2)s1 | 3 | 5 | -5 | 5 | 1 | -3
c1ccc(CNCCCNCCCCNCCCNCc2ccccc2)cc1 | 0 | -4 | -9 | 2 | 1 | -6
Cc1ccc2c(CC(=O)NCC(=O)Nc3c(C)cccc3C)coc2c1 | 2 | -1 | -3 | 9 | 1 | -3
Cc1ccccc1NC(=O)CCC(=O)N/N=C/c1ccc(F)cc1 | -15 | 25* | -10 | 7 | 4 | -3
CSCCC(=O)N(C)CC1CCCN(CCc2cccc(C(F)(F)F)c2)C1 (configuration not stated) | 26 | -15 | 37* | -23 | 0 | -8
COc1ccccc1Nc1nc2ccccc2n1C | 44* | -8 | -15 | 9 | -1 | -11
N#C/C(=C/c1ccc(N2CCCCCC2)o1)c1ccc(Cl)cc1 | 27* | -12 | 1 | 12 | 3 | 10
Cc1ccccc1Cn1nnc(C(=O)Nc2ccc3c(c2)OCCO3)c1N | -8 | -4 | -1 | 2 | 4 | 4
O=C(Nc1ccccc1N1CCCC1)c1ccc([N+](=O)[O-])cc1Cl | -16 | 25* | -1 | 4 | 1 | -8
CCOc1ccc2ncc(S(=O)(=O)c3ccc(C)cc3)c(N3CCC4(CC3)OCCO4)c2c1 | 3 | -13 | 35* | -19 | 8 | -5
CN(C(=O)CSc1nc2ccccc2c(=O)n1-c1ccccc1F)C1CCS(=O)(=O)C1 (configuration not stated) | 9 | -3 | -1 | -9 | 0 | -4
